# Nrf2 activator: qHTS of Nrf2 Activators; AREc32 ARE-luciferase reporter (MCF7-derived line), luminescence, 24 h; AID 624171, 2012; 410,000 tested, 0.31% active; Potency, µM (top dose mostly 46.1 µM), without a hit: at the highest dose activation, usual class: activators; note: % of control where 0% means no effect; nearly all actives have a fitted effect of over 65% in size
#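 Quantitative high-throughput format: AREc32 reporter cells, 1000 per well, received compound by pin transfer and were incubated 24 hr at 37 deg C, 5% CO2, before Steady-Glo luminescence detection.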
# Nrf2 inh: Nrf2 qHTS screen for inhibitors | AID 504444, 2011 | Potency, µM (doses to about 46 µM), for the others: at the highest dose activity change, negative = inhibition, usual class: inhibitors | A549 ARE-Fluc reporter, luciferase luminescence, 18-24 h | 360,000 tested, 2.1% active; note: % is set by controls: 0 for no effect and ±100 for the full control effect; nearly all actives have a fitted effect of over 60% in size
#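 A549 ARE_Fluc cells (5000/well, 5% FBS OPTI-MEM) pre-incubated 2 h, then treated with compounds 18-24 h at 37C/5% CO2 in concentration-response. CellTiter-Fluor viability read first; BugLite luciferase luminescence after 15 min at room temperature gives Nrf2 activity.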
# A549 tox-1: Nrf2 qHTS screen for inhibitors: counterscreen for cytotoxicity. A549 ARE-Fluc cells, CellTiter-Fluor viability, 18-24 h. AID 504648, 2011. 390,000 tested, 0.16% active. Potency, µM (highest dose often 46 µM), for the others: at the highest dose activity change, negative = cytotoxicity, usual class: inhibitors; note: % is set by controls: 0 for no effect and ±100 for the full control effect
#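 A549 ARE_Fluc cells in 5% FBS OPTI-MEM were exposed to compounds in concentration-response for 18-24 h at 37 deg C. Viability was read by CellTiter-Fluor fluorescence (Ex 405/Em 525) after 30 min, before the luciferase read.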
# PINK1 modulator: A Quantitative High throughput Screen to Identify Chemical Modulators of PINK1 Expression | PINK1 immunofluorescence, high-content cytometry, 24 h | Potency, µM (titrated, usually from 76.6 µM), inactives show at the top dose activation (PINK1 increase), most hits filed as activators | 410,000 tested, 0.2% active; active = well fitted activation curve with a large enough effect; inconclusive = small, poorly fitted or top-dose-only effect; cell line not stated here; note: % of control where 0% means no effect; nearly all actives have a fitted effect of over 65% in size
#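 Readout is PINK1 immunofluorescence, quantified alongside mitochondrial, cell and nuclear markers by laser-scanning microplate cytometry. Cells from a stable line were exposed to compound titrations (5 concentrations) for 24 hours, with CCCP controls.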
# Epigenetic derep: Quantitative High-Throughput Screen for Regulators of Epigenetic Control | murine LDR cells, GFP reporter derepression, 30 h | Potency, µM (highest dose often 53.9 µM), inactives show top-dose GFP activation, actives largely listed as activators | 280,000 tested, 0.2% active | AID 1865, 2009; note: % of control where 0% means no effect; nearly all actives have a fitted effect of over 60% in size
#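 Reporter derepression read as number of fluorescent GFP-positive objects, 20-120 um in size, counted by laser-scanning cytometer. Mouse LDR line with an epigenetically silenced CMV-GFP locus; compound incubation 30 h, 37 C.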
# FLuc enzyme inh: Nrf2 qHTS screen for inhibitors: Purified Fluc Biochemical Counterscreen for Hit Validation | Potency, µM (top dose mostly 57.5 µM), inactives show at the top dose activity change, negative = inhibition, hits mostly inhibitors | 1,400 tested, 4% active | purified firefly luciferase, luminescence inhibition | shares compounds with Nrf2 inh; note: % is set by controls: 0 for no effect and ±100 for the full control effect; nearly all actives have a fitted effect of over 65% in size
# Target sequence (P08659 whole entry, looked up): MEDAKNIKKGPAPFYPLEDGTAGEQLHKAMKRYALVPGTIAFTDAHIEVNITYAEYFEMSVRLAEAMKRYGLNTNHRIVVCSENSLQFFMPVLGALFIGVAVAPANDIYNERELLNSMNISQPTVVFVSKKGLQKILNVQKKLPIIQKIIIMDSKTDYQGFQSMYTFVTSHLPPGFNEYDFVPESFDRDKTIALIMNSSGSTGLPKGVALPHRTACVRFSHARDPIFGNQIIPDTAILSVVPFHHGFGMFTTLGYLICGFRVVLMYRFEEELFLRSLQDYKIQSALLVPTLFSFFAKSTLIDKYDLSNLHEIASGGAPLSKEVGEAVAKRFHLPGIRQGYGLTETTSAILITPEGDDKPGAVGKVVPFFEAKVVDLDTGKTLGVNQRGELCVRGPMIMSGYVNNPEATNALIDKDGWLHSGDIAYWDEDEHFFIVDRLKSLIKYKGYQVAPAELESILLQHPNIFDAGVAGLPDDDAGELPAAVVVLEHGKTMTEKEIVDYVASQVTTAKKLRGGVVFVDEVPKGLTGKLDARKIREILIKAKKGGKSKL
# A549 tox-2: Nrf2 qHTS screen for inhibitors: A549 ARE-Fluc Cytotoxicity Counterscreen for Hit Validation | A549 ARE-Fluc cells, cytotoxicity counterscreen | 1,400 tested, 2% active | Potency, µM (titrated, usually from 46.1 µM), inactives show at the top dose activity change, negative = cytotoxicity, most hits filed as inhibitors | shares compounds with Nrf2 inh | AID 720523, 2013;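 note: cells exposed to compounds for 18 to 24 hours; % is set by controls: 0 for no effect and ±100 for the full control effect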
# Nrf2 ARE inh: Nrf2 qHTS screen for inhibitors: Nrf2 A549 ARE-Fluc Confirmation Assay for Hit Validation; 1,400 tested, 74% active; Potency, µM (series often up to 46.1 µM), for inactives: top-dose activity change, negative = inhibition, usual class: inhibitors; A549 ARE-firefly luciferase reporter, luminescence; shares compounds with Nrf2 inh; AID 720524, 2013; note: % is set by controls: 0 for no effect and ±100 for the full control effect; nearly all actives have a fitted effect of over 65% in size
# An asterisk follows results filed as active; ? = inconclusive; nt = no result shown; [ ] = another dose, or the depositor's remark. This is a sample that favours compounds with a hit; in the whole collection about 2.4% have one here. Unless noted, calls come from the whole dose curve; as a rule, active = well fitted curve in the direction sought with a large enough effect; inconclusive = small, poorly fitted or top-dose-only effect, or another doubt; inactive = no such curve, though single readings can be large; an effect the other way counts as inactive or inconclusive. Potency is the fitted concentration of half-maximal effect.
SMILES,Nrf2 activator,Nrf2 inh,A549 tox-1,PINK1 modulator,Epigenetic derep,FLuc enzyme inh,A549 tox-2,Nrf2 ARE inh
CC(C)(C)c1ccc(-c2noc(CCC(N)=O)n2)cc1,-2%,0.13µM*,-7%,-1%,-1%,3µM*,-2%,0.16µM*
Cc1ccc(-c2cc[n+](Cc3ccccc3)cc2)cc1,-1%,7.3µM*,-8%,1%,-2%,1%,-2%,9.2µM*
COc1ccc(OCC(O)Cn2c(NCCO)nc3c2c(=O)n(C)c(=O)n3C)cc1 (configuration not stated),0%,7.3µM*,-6%,0%,3%,1%,-3%,12µM*
CN(CCOc1ccc(Cl)cc1)C(=O)c1cccc(S(=O)(=O)N2CCN(c3ccc(F)cc3)CC2)c1,2%,4.1µM*,-19%,5%,nt,-1%,-15%,4.1µM*
Cc1cc2c(s1)c1cnn(Cc3c(Cl)cccc3Br)c(=O)c1n2C,nt,16%,-5%,nt,nt,nt,nt,nt
Cc1cccc(CNC(=O)c2cnn(-c3nccc(-c4ccccc4C(F)(F)F)n3)c2C)n1,nt,nt,nt,0%,nt,nt,nt,nt
COc1ccc(C2=Nn3c([n+](C)c4ccccc43)SC2)cc1,0%,2.1µM*,-25%,8%,0%,0%,?,nt
Nc1ccc2c(c1)C(=O)C(=O)c1ccccc1-2,-3%,nt,?,-4%,1%,nt,nt,nt
Cc1cccc(C)c1Nc1c(-c2ccsc2)nc2ccc(Cl)cn12,-1%,-18%,-6%,2%,-2%,nt,nt,nt
CCN1/C(=C/c2cc[n+](C)cc2)C=Cc2cc(C)ccc21,0%,3.7µM*,?,10µM*,?,-18%,10µM*,1.3µM*
Cc1cc2c(cc1C)C(=O)NC(C)(C)C2,0%,7.3µM*,0%,-1%[38.3 µM],-1%,-1%,0%,18%
COc1ccccc1-n1c(-c2ccccc2)c[n+]2c1CCc1ccccc1-2,-1%,3.7µM*,?,?,-2%,2%,-11%,8.2µM*
O=C(NCC(c1cccs1)N1CCOCC1)c1cc([N+](=O)[O-])ccc1Cl (configuration not stated),3%,3%,0%,-2%,-1%,nt,nt,nt
CN(C)c1ccnc(Oc2ccc(Cl)cc2)c1C#N,3%,25%,6%,1%[38.3 µM],0%,nt,nt,nt
CCCN1C(C(=O)c2ccccc2)=C(OC(=O)c2ccc(F)cc2)c2ccccc2S1(=O)=O,-1%,?,?,14%,0%,nt,nt,nt
CCN(CC)S(=O)(=O)c1ccc(/C=C/C(=O)Nc2ccc(F)c(F)c2F)cc1,6%,?,-4%,5%,-1%,-10%,-5%,?
COC(=O)[C@H]1CC=C[C@H]2CCN(Cc3ccc(Cl)c(Cl)c3)C(=O)[C@@H]12,nt,nt,nt,nt,-3%,nt,nt,nt
Cc1ccc(-c2csc3nc(-c4ccncc4)[nH]c(=O)c23)cc1,0%,?,-7%,?,15%,-28%,-12%,1.8µM*
COc1cc(-c2cc(C)c3c(OC)ccc(OC)c3n2)cc2c1OCCN(C(=O)Cn1nc(C)cc1C)C2,nt,nt,nt,0%,nt,nt,nt,nt
COc1ccc(CN(C)C(=O)c2cc(-c3ccccc3)nc3ccc(C)cc23)c(OC)c1OC,3%,-15%,-9%,-4%,nt,nt,nt,nt
CC(C)Cn1c(C(C)C)nc([N+](=O)[O-])c1S(=O)(=O)c1ccc(F)cc1,22µM*,9.2µM*,?,-1%[38.3 µM],-1%,1%,-18%,-22%
CN(C)c1ccc(/C=C/c2cc(/C=C/c3ccc(N(C)C)cc3)c3ccccc3n2)cc1,nt,nt,nt,20%,nt,0.17µM*,-12%,0.58µM*
O=C1c2ccc(Oc3ccc([N+](=O)[O-])cc3)cc2C(=O)N1CCCO,0%[9.22 µM],4.1µM*,4%,0%,nt,0%,-5%,?
CC(C)[N+](C)(CCOC(=O)C1c2ccccc2Oc2ccccc21)C(C)C,0%,5.2µM*,9%,4%,-3%,-1%,-9%,4.6µM*
COc1ccc(N=C/C=C2\C=C(c3ccccc3)OC(C)(C)O2)cc1,2%,7%,0%,-5%,?,nt,nt,nt
SMILES,Nrf2 activator,Nrf2 inh,A549 tox-1,PINK1 modulator,Epigenetic derep,FLuc enzyme inh,A549 tox-2,Nrf2 ARE inh
O=C1c2ccccc2C(=O)N1c1cc(=O)c2ccccc2[nH]1,nt,2%,4%,nt,nt,nt,nt,nt
CCN(CC)CCNC(=O)c1cnn(-c2ncc3c(n2)-c2ccc(OC)cc2CC3)c1C,nt,nt,nt,-1%,nt,nt,nt,nt
COc1ccccc1N1CCN(C(=O)C2CCCN(S(=O)(=O)c3ccc4c(c3)CCCN4C(C)=O)C2)CC1 (configuration not stated),0%,9.2µM*,-11%,0%,0%,-1%,-1%,9.2µM*
CC(=O)c1c(C)[nH]c(C(=O)OCCCCN2C(=O)c3ccccc3C2=O)c1C,1%,5.8µM*,-19%,-1%,-1%,1%,-6%,nt
CCOc1cc(/C=N\NC(=O)c2ccc(NC(=O)C(C)(C)C)cc2)ccc1OC(=O)c1cccc(C)c1,-1%,5.2µM*,-3%,3%,-2%,0%,-3%,15µM*
Cn1c(=O)c2[nH]c(Cc3cccc(O)c3)nc2n(C)c1=O,5%,-21%,1%,5%,nt,nt,nt,nt
COc1ccc(-n2c(CNC(=O)c3cccc4ccccc34)nnc2SC)cc1,nt,nt,nt,3%,nt,nt,nt,nt
COc1ccc(S(=O)(=O)N2CCN(CCOc3ccc(Br)cc3)CC2)cc1OC,4%,5.8µM*,-16%,0%,nt,-11%,?,7.3µM*
CCc1ccc(NC(=O)c2ccc(Cn3nc(N4CCN(c5ccccc5)CC4)ccc3=O)o2)cc1,-1%,5.2µM*,?,-1%,-2%,?,-14%,6.5µM*
CN(C)c1cc(F)c(C=O)cc1F,nt,nt,nt,1%,nt,nt,nt,nt

# Bioassay records as filed in PubChem BioAssay.
